DRD3 antagonist: qHTS of D3 Dopamine Receptor Antagonist: qHTS; D3R cells, DiscoveRx beta-arrestin luminescence, antagonist mode; hits give low values; AID 652054, 2013; actives 2.5% (n = 360,000); max response, negative = inhibition, %; in the data active = max response below about -50%; inconclusive = no clear call, values can overlap the other calls
Target sequence (P35462 whole entry, looked up): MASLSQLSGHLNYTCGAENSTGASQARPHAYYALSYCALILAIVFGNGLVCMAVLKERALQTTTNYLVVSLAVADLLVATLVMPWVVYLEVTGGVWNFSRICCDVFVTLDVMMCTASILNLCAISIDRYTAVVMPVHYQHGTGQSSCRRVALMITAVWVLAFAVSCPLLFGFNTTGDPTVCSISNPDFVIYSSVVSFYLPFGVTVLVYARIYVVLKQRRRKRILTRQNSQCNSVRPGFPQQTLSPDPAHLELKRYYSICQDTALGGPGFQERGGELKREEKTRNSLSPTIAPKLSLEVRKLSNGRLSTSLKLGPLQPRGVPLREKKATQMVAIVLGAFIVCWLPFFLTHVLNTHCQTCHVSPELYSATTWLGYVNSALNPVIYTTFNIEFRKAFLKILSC
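Cells expressing the human receptor were seeded at 1500 cells/well, incubated overnight at 37 degrees C in 5% CO2, then exposed to library compounds with dopamine controls for 90 minutes at 37 degrees C before luminescent detection.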
IL1B secr inh: qHTS for Inhibitors of Inflammasome Signaling: IL-1-beta AlphaLISA Primary Screen. THP-1 LPS/ATP IL-1B secretion, AlphaLISA, 16 h; hits give low values. activity change, % at 57.5 µM. actives 4.7% (n = 360,000). AID 743279, 2014; in the data active = activity change below about -50%; inconclusive = mostly about -30% to -49%
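THP-1 cells pretreated 1 hr with compounds (up to 57.5 uM final), then stimulated with LPS (250 ng/mL final) plus ATP (1.25 mM final); secreted IL-1B measured by AlphaLISA after 16 hr, decreased signal indicating inhibition.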
D3 ag: qHTS of D3 Dopamine Receptor Agonist: qHTS. actives 0.58% (n = 410,000). D(3) dopamine receptor (Homo sapiens), P35462. D3R DiscoveRx beta-arrestin cells, luminescence, 90 min. AID 652048, 2013. max activation, %; in the data active = max activation above about 30%
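Agonist mode: compounds and dopamine controls were applied to plated cells for 90 min at 37 degrees C after an overnight attachment at 1500 cells/well. Luminescent read-out followed 30 - 60 minutes at room temperature with DiscoveRx detection reagent.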
TDP1 cell CPT: qHTS for Inhibitors of human tyrosyl-DNA phosphodiesterase 1 (TDP1): qHTS in cells in presence of CPT; Potency, µM (titrated, usually from 46.2 µM), usual class: inhibitors; chicken DT40 Tdp1-/-;hTDP1 cells + 20 nM CPT, ATP luminescence, 48 h; actives 12% (n = 420,000); also: nearly all actives have a fitted effect of over 55% in size
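Chicken DT40 Tdp1-/- cells stably complemented with human TDP1 were seeded at 400 cells/well in medium containing 20 nM camptothecin, exposed to pin-transferred compounds, and grown at 37 °C for at least 48 hr. Viability was read as ATP luminescence.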
ClpP mod: qHTS Assay for Activators of ClpP; Potency, µM (highest dose often 57.5 µM); ATP-dependent Clp protease proteolytic subunit (Bacillus subtilis (strain 168)), P80244; purified B. subtilis ClpP, FRET peptide cleavage, 20 min; actives 1.9% (n = 340,000); active = well fitted falling curve with a large enough effect; inconclusive = small, poorly fitted or top-dose-only effect; inactive = no such curve, though single readings can be large or run the other way; also: the source files actives as falling curves though it sought activators and does not explain the sign; nearly all actives have a fitted effect of over 65% in size
Target sequence (P80244 whole entry, looked up): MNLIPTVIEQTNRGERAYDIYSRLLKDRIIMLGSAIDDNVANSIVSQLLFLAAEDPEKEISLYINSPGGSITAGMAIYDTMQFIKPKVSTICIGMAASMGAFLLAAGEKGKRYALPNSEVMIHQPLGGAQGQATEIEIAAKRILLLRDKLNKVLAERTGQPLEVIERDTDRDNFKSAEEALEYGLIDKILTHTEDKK
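FRET quenching reversal measured ClpP activation: 10 microg/mL B. subtilis ClpP at pH 8 with the FRET-FV decapeptide, read at 430 nm after 320 nm excitation. The 20-min minus 0-min signal was scaled between DMSO/no-enzyme wells and ADEP (5.8 microM final).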
DT40 TDP1 no CPT: qHTS for Inhibitors of human tyrosyl-DNA phosphodiesterase 1 (TDP1): qHTS in cells in absence of CPT; DT40 Tdp1-/- hTDP1 cells, no CPT, ATP luminescence, 48 h; Potency, µM (titrated, usually from 46.2 µM), usual class: inhibitors; actives 15% (n = 420,000); AID 686978, 2013; also: nearly all actives have a fitted effect of over 55% in size
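Compound effects on proliferation are scored in DT40 Tdp1-/-;hTDP1 cells in the absence of CPT. ATP levels (CellTiter-Glo luminescence) are recorded after a ≥48 hr, 37 °C incubation.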
Hits are given with their value; – = inactive; ? = inconclusive; · = no result given; ! = a repeat was not active. An excerpt weighted towards active compounds, which were near 21% of everything screened. Unless noted, calls follow the shape of the dose curve; as a rule, active = well fitted inhibition curve with a large enough effect; inconclusive = small, poorly fitted or top-dose-only effect; inactive = flat fitted curve, though single readings scatter.

SMILES	DRD3 antagonist	IL1B secr inh	D3 ag	TDP1 cell CPT	ClpP mod	DT40 TDP1 no CPT
COc1cc(NC(=O)C2CCC(CNc3c(N4CCC(C)CC4)c(=O)c3=O)CC2)cc(OC)c1 (configuration not stated)	–	-62!	–	?	–	–
COc1ccc(CNC(=O)CN(C(=O)c2csnn2)c2cccc3ccccc23)cc1	–	–	–	–	·	–
Cc1ccc(C2c3[nH]c4ccccc4c3C[C@H]3C(=O)N(c4ccccc4C(=O)NCCCN4CCOCC4)C(=O)N23)cc1 (some centres not stated)	–	–	–	11.6µM	–	?
O=C(NCc1cccnc1)Nc1ccc(Br)cc1	–	–	–	–	–	–
COC(=O)C1=CN(c2cccc(OCc3ccccc3)c2)C(N)=C(C#N)C1c1cccc(OC)c1OC (configuration not stated)	–	–	–	14.6µM	–	14.6µM
Cc1ccc(S(=O)(=O)Nc2cccc(-c3ccc4nncn4n3)c2)cc1	–	–	–	1.84µM	–	2.31µM
CCCCn1c(SCC(=O)Nc2nnc(CC)s2)nc2c1c(=O)n(C)c(=O)n2C	–	–	–	23µM	–	12µM
Nc1ccccc1-c1ccccc1N	–	–	–	–	7.94µM	–
O=[N+]([O-])c1ccc2[nH]ccc2c1	·	·	·	–	–	–
Cc1c(NC(=O)C(C)OC(=O)c2ncc(Cl)c(Cl)c2Cl)c(=O)n(-c2ccccc2)n1C (configuration not stated)	–	-72.4	–	–	–	–
CCOC(=O)c1nnn2c1nc(N1CCOCC1)c1ccccc12	–	–	–	–	·	–
COc1cc(-c2nnc3n2CCCCC3)cc(OC)c1OC	–	–	–	–	–	–
Cc1ccc(NC(=O)Cn2cc(S(=O)(=O)NC(C)C)c(S(=O)(=O)NC(C)C)c2)cc1Cl	·	·	–	?	–	–
Cc1ccc(N2CCN(CCCN3C(=O)C4CCCN4C3=O)CC2)cc1 (configuration not stated)	–	–	–	–	–	–
O=C(NC(=S)Nc1ccccc1N1CCCCC1)c1ccc(-c2cccc([N+](=O)[O-])c2)o1	–	–	–	?	–	23.1µM
Cc1ccc2nc(C3CCCN(C(=S)Nc4ccccc4C)C3)[nH]c2c1 (configuration not stated)	–	–	–	?	–	20.6µM
COc1ccccc1NC(=O)CSc1nc2c(oc3ccccc32)c(=O)n1Cc1ccco1	·	·	–	15µM	–	?
COc1ccc(CCN(C)C(=O)c2oc3ccccc3c2C)cc1OC	–	–	–	?	–	?
NC(Cc1ccc(F)cc1)c1csc(Nc2ccc(S(N)(=O)=O)cc2)n1 (configuration not stated)	–	–	–	?	–	?
CCOC(=O)c1c(C)[nH]c(C(=O)N(C)CC(=O)Nc2ccc(OC)cc2)c1C	–	–	–	?	–	–
CCN1C(=O)CSc2ccc(C(=O)NC3CCCCC3)cc21	–	–	–	35.5µM	–	20µM
COc1ccccc1NC(=O)CSc1oc(-c2ccccc2)nc1S(=O)(=O)c1ccccc1	·	·	–	21µM	–	16µM
CC(OC(=O)c1ccc(Cl)nc1)C(=O)NCc1ccc2c(c1)OCO2 (configuration not stated)	–	–	–	–	–	–
C=CCN=C1NN=C(c2cc(C)n(CCOC)c2C)CS1	–	–	–	–	–	–
CCCCN(CC)CCNC(=O)CCn1cnc2onc(-c3ccc(F)cc3)c2c1=O	·	·	–	25.9µM	–	23.1µM
SMILES	DRD3 antagonist	IL1B secr inh	D3 ag	TDP1 cell CPT	ClpP mod	DT40 TDP1 no CPT
CN(C(=O)COc1ccccc1C(=O)NCCOc1ccccc1)c1ccccc1	–	-96.8	30.1	2.31µM	–	2.31µM
CCOC(=O)c1c(C)oc2nc(C)nc(Nc3ccc(C)c(Cl)c3)c12	·	·	–	–	–	–
COc1ccc(S(=O)(=O)N2CCCN(S(=O)(=O)c3ccc(OC)cc3C)CC2)c(C)c1	–	–	–	23µM	–	?
NC(Cc1ccc(Cl)cc1)c1csc(NC(=O)NCCc2ccccc2)n1 (configuration not stated)	–	–	–	23.1µM	–	?
Cn1cnc(S(=O)(=O)NC2CCN(Cc3ccccc3)CC2)c1	–	–	–	–	–	–
COC(=O)/C=C1\SC(=Nc2ccccc2)NC1=O	–	-65	–	–	–	–
CCN1CCN(CCNC(=O)c2ccc(/C=C3/Sc4ccccc4N(Cc4ccccc4C)C3=O)cc2)CC1	–	–	–	?	–	?
COc1ccc(C(=O)N[C@H]2CCCCNC2=O)cc1OC1CCN(C(C)C)CC1	–	–	–	–	–	–
Cc1nc2c(C(=O)NCCc3ccc(Cl)cc3)c[nH]n2c(=O)c1Cc1ccc(Cl)cc1	·	·	–	–	–	?
COc1cc2c(C(=O)N3CCN(c4cccc(C)c4)C(C)C3)cn(CC(C)C)c(=O)c2cc1OC (configuration not stated)	·	·	–	15µM	–	?
CC(=O)c1ccc(OCc2cc(C(=O)N(C)CC3COc4ccccc4O3)no2)cc1 (configuration not stated)	–	–	–	10µM	–	13µM
Cc1cc(C)cc(NC(=O)c2cc(S(=O)(=O)N3CCOCC3)cn2C)c1	·	·	–	–	–	–
Cc1occc(=O)c1OC(=O)Nc1ccc(Cl)c(Cl)c1	–	-78	–	2.9µM	–	4.6µM
